Experimental data as given in PubChem BioAssay AID1159580 (chemical genetic matrix, 2015).
Values joined by “and” are separate entries in the source; they are usually repeats but may differ in a detail not shown here. Identical values can stand only once. Out of some 5,500 compounds screened, about 2,000 (36%) were called active. Inconclusive results (about 18%) are left out. Rule as the data show it: active = normalized growth mostly below about 0.91 (no sharp cut-off); inconclusive = no clear call, values can overlap the other calls; inactive = mostly above about 0.92. The list shows a part of the results.

Assay: chemical genetic growth profiling, strain panel (AID 1159580);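 also: tested at 20 µM; growth read once vehicle control cultures reached saturation at 30 °C; 1 = growth at the plate median or of vehicle wells; lower values mean less growth of the strain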
Conditions: S. cerevisiae deletion strains, growth OD

Measured: normalized growth

Nc1nc(/C(=C/CC(=O)O)C(=O)N[C@@H]2C(=O)N3C(C(=O)O)=CCS[C@H]23)cs1
inactive: locus YAL013W, strain DEP1, hits give low values 0.991 | locus YAL021C, strain ccr4, hits give low values 1.01 | locus YAL026C, strain drs2, hits give low values 1.01 | locus YAL030W, strain snc1, hits give low values 1.02 | locus YBL061C, strain skt5, hits give low values 1 | locus YBR009C, strain hhf1, hits give low values 1.02 | locus YBR021W, strain FUR4, hits give low values 0.982 | locus YBR023C, strain chs3, hits give low values 1.01 | locus YBR171W, strain sec66, hits give low values 1.04 | locus YBR229C, strain ROT2, hits give low values 0.971 | locus YBR231C, strain swc5, hits give low values 1.01 | locus YBR279W, strain paf1, hits give low values 1 | locus YCL011C, strain gbp2, hits give low values 1 | locus YCL016C, strain dcc1, hits give low values 0.99 | locus YCL029C, strain bik1, hits give low values 0.988 | locus YCL061C, strain MRC1, hits give low values 1.01 | locus YCL069W, strain vba3, hits give low values 1 | locus YCR088W, strain abp1, hits give low values 1.01 | locus YDL005C, strain med2, hits give low values 1.01 | locus YDL035C, strain GPR1, hits give low values 1.01 | locus YDL040C, strain nat1, hits give low values 0.997 | locus YDL074C, strain BRE1, hits give low values 1.02 | locus YDL101C, strain DUN1, hits give low values 0.989 | locus YDL134C, strain PPH21, hits give low values 0.988 | locus YDL185W, strain tfp1, hits give low values 0.99 | locus YDL192W, strain arf1, hits give low values 0.983 | locus YDR001C, strain nth1, hits give low values 1.02 | locus YDR069C, strain doa4, hits give low values 1.01 | locus YDR101C, strain arx1, hits give low values 0.99 | locus YDR137W, strain rgp1, hits give low values 1.01 | locus YDR150W, strain NUM1, hits give low values 0.998 | locus YDR159W, strain sac3, hits give low values 1.02 | locus YDR162C, strain NBP2, hits give low values 1 | locus YDR195W, strain ref2 1.01 | locus YDR297W, strain sur2, hits give low values 1.01 | locus YDR318W, strain mcm21, hits give low values 0.996 | locus YDR334W, strain swr1, hits give low values 0.993 | locus YDR335W, strain msn5, hits give low values 1.01 | locus YDR388W, hits give low values 0.992 | locus YDR392W, strain spt3, hits give low values 1.01 | locus YDR502C, strain sam2, hits give low values 0.992 | locus YEL003W, strain gim4, hits give low values 1.01 | locus YEL037C, strain rad23, hits give low values 1 | locus YEL061C, strain CIN8 (second series), hits give low values 1 | locus YEL061C, strain CIN8, hits give low values 0.995 | locus YER015W, strain faa2, hits give low values 1 | locus YER016W, strain bim1, hits give low values 0.998 | locus YER110C, hits give low values 0.978 | locus YER111C, strain swi4, hits give low values 1.01 | locus YER155C, strain BEM2 (second series), hits give low values 1.03 | locus YER155C, strain BEM2, hits give low values 1.04 | locus YER167W, strain BCK2, hits give low values 0.985 | locus YFR010W, strain ubp6, hits give low values 1 | locus YGL078C, strain dbp3, hits give low values 0.995 | locus YGL086W, strain mad1, hits give low values 0.991 | locus YGL167C, strain pmr1, hits give low values 1 | locus YGL173C, strain kem1, hits give low values 1.02 | locus YGL227W, strain vid30, hits give low values 1.01 | locus YGL240W, strain doc1, hits give low values 1.01 | locus YGL248W, strain PDE1, hits give low values 0.978 | locus YGL253W, strain hxk2, hits give low values 1 | locus YGR078C, strain PAC10, hits give low values 1.03 | locus YGR135W, strain pre9, hits give low values 0.991 | locus YGR229C, strain SMI1, hits give low values 0.935 | locus YGR252W, strain gcn5, hits give low values 1.04 | locus YHR013C, strain ard1, hits give low values 0.997 | locus YHR027C, strain rpn1, hits give low values 1.01 | locus YHR030C, strain SLT2, hits give low values 0.99 and 0.989 | locus YHR079C, strain IRE1 (second series), hits give low values 0.998 | locus YHR079C, strain IRE1, hits give low values 0.974 | locus YHR094C, strain hxt1, hits give low values 0.99 | locus YHR129C, strain ARP1, hits give low values 0.989 | locus YHR142W, strain chs7, hits give low values 1.02 | locus YHR200W, strain rpn10, hits give low values 0.992 | locus YIL066C, strain RNR3, hits give low values 0.993 | locus YIL073C, strain SPO22, hits give low values 1.03 | locus YIL125W, strain kgd1, hits give low values 0.994 | locus YIR030C, strain dcg1, hits give low values 0.987 | locus YJL092W, strain hpr5, hits give low values 1 | locus YJL095W, strain BCK1 (second series), hits give low values 1.01 | locus YJL095W, strain BCK1, hits give low values 0.997 and 1.01 | locus YJL115W, strain asf1, hits give low values 1.03 | locus YJL129C, strain trk1, hits give low values 1.01 | locus YJL134W, strain LCB3, hits give low values 0.993 | locus YJL154C, strain vps35, hits give low values 1.01 | locus YJL164C, strain tpk1, hits give low values 0.988 | locus YJL166W, strain qcr8, hits give low values 1.02 | locus YJL168C, strain set2, hits give low values 0.99 | locus YJL187C, strain SWE1 (second series), hits give low values 0.989 | locus YJL187C, strain SWE1, hits give low values 1.01 | locus YJR043C, strain POL32, hits give low values 0.981 | locus YJR066W, strain TOR1, hits give low values 0.949
